Molecules are shown by their SMILES. “And” between values parts separate entries of the source, which are not always exact repeats. Identical values can stand only once. A number with no mark means an inactive call. Inconclusive results are not listed. The source made the active and inactive calls. Unless noted, calls come from the whole dose curve; as a rule, active = well fitted curve in the direction sought with a large enough effect; inconclusive = small, poorly fitted or top-dose-only effect, or another doubt; inactive = no such curve, though single readings can be large; an effect the other way counts as inactive or inconclusive.

We go through 16 compounds from PubChem BioAssay (NCATS).

Assay [1] can be described thus: AP1 Signaling Pathway (AID 357; active = well fitted curve in either direction with a large enough effect, not every such curve was filed as active;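 note: ME-180 reporter cells stimulated with EGF at its EC50 level; % is set by controls: 0 for no effect and ±100 for the full control effect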). Put shortly:
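First, ME-180 AP-1-bla cells were cultured overnight at 37 °C in low-serum Opti-MEM. Next, titrated compounds with EC50 EGF were incubated 5 hours. Finally, CCF4 was added for 2.5 hours and the 460/530 nm ratio recorded.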

The target in assay [2] is Cytochrome P450 1A2 (Homo sapiens) (UniProt P05177). The experiment in a line: p450-cyp1a2 (AID 410; calls by dose curve; note: potency is the fitted concentration of half-maximal effect;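 for activity change, negative = inhibition: -100% = full effect of reference inhibitor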). In outline:
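20nM CYP1A2 with 100uM Luciferin-ME (at Km) in 100mM KPO4; compound preincubated 10 min, NADPH regeneration added, 60 min at room temperature. Luciferin quantified by luminescence after detection reagent; normalized to 57 uM furafylline.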

Assay [3] is described as follows: Stat Signaling Pathway (AID 446; active = well fitted curve in either direction with a large enough effect, not every such curve was filed as active;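 note: ME-180 cervical cancer cells given 40 pM IL-6 alongside compound; SIE-controlled beta-lactamase reporter measured as 460/530 nm FRET emission ratio; % is set by controls: 0 for no effect and ±100 for the full control effect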). The note with it: ME-180 SIE beta-lactamase reporter, IL-6 stimulated, 5 h; at 38 µM (top of the series) unless noted. Put shortly: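 Reporter line: ME-180 cervical carcinoma, SIE-beta-lactamase. Treatment: compound with 40 pM IL-6, 5 hrs, 37 C, in low-serum OPTI-MEM with 10 mM HEPES pH 7.3. Detection: 460/530 nm fluorescence.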

Assay [4] addresses Glucocorticoid receptor (Homo sapiens) (UniProt P04150). Put plainly: GR-GFP Redistribution (AID 450;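 active = compounds whose dose series gives a full or clear partial fitted curve of increased nuclear translocation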; note: potency is the fitted concentration of half-maximal effect). The conditions noted are these: U2OS GR-GFP nuclear translocation, laser cytometry, 2 h.
For assay [5] the target is unchanged. Put plainly: GR-EFC Redistribution (AID 451; calls by dose curve; note: potency is the fitted concentration of half-maximal effect). The note with it: CHO-K1 GR-EFC translocation, beta-gal luminescence, 2 h. In outline: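 CHO-K1 cells stably expressing nuclear-localized β-gal enzyme acceptor and GR fused C-terminally to the enzyme donor fragment; ligand-driven nuclear translocation restores β-gal by complementation. Compounds titrated up to 46 uM final, 2 h at 37 °C; luminescence read.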

Assay [6] in a line: NFAT Signaling Pathway (AID 444; active = well fitted curve in either direction with a large enough effect, not every such curve was filed as active;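 note: carbachol stimulus at about its EC50 of 1 µM final; % is set by controls: 0 for no effect and ±100 for the full control effect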). The note with it: Jurkat NFAT-bla M1, carbachol, beta-lactamase ratio, 5 h; at 38 µM (top of the series) unless noted. Put shortly: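 Jurkat cells carrying an NFAT-driven β-lactamase reporter and co-transfected muscarinic M1 receptor were treated with compound plus carbachol (1 uM final, an EC50 level) for 5 h at 37 °C. CCF4 loading followed for 1 h at RT; 460/530 nm ratio gave %activity.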

In assay [7] the target is Mitogen-activated protein kinase 10 (Mus musculus) (UniProt Q61831). The experiment in a line: JNK3 AlphaScreen Assay (AID 530; active = well fitted curve in either direction with a large enough effect, not every such curve was filed as active;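 note: kinase came from lysate of stimulated human HepG2 cells; signal reports phosphorylation of biotinylated GST-cJun 1-79 at Ser73 with 10 µM ATP; % is set by controls: 0 for no effect and ±100 for the full control effect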). In outline:
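Inhibitors reduce antibody binding to phosphorylated biotin-cJun, lowering AlphaScreen luminescence. Lysates from HepG2 cells pre-activated by IL-1beta plus TNF-alpha supplied JNK3; compounds were titrated.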
(In general: Alpha assays give light when donor and acceptor beads are brought close together.)

The nature of assay [8]: Cell Viability - BJ (AID 421; calls by dose curve;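 note: potency is the fitted concentration of half-maximal effect; cells exposed to compound for 40 hours at 37 °C before readout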). The conditions noted are these: BJ fibroblast viability, qHTS. Put shortly:
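Cytotoxicity as drop in intracellular ATP (CellTiter-Glo, 20 min RT) after 40 hr compound exposure of BJ fibroblasts at 37 °C. Titrations scaled between DMSO and 100 uM tamoxifen, Hill-fitted for AC50.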
(In general: qHTS replaces the single test concentration by a dilution series.)

The nature of assay [9]: Cell Viability - Jurkat (AID 426;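 active = dose-dependent loss of cell ATP signal giving a full or clear fitted curve, ranked by lower potency value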; note: potency is the fitted concentration of half-maximal effect). The note with it: qHTS. In outline: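 Jurkat (Clone E6-1) cells, 5000/well in complete medium, exposed to compounds for 40 hr at 37C; intracellular ATP measured by CellTiter-Glo luminescence after 20 min at room temperature. AC50 from Hill fits.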
The nature of assay [10]: Cell Viability - Hek293 (AID 427;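 active = compounds whose dose-response curve shows a full or clear partial loss of cell viability, called from curve shape rather than a numeric limit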;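 note: potency is the fitted concentration of half-maximal effect; cells exposed to compound for 40 hours at 37 °C before reading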). The conditions noted are these: qHTS. In outline: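 Luminescent ATP content (CellTiter-Glo, 20 min at room temperature) was measured after a 40 hr, 37 °C compound exposure of HEK293 cells. AC50 values came from Hill-equation fits of qHTS concentration-response data normalized to DMSO and 100 uM tamoxifen.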
A short description of assay [11]: Cell Viability - HepG2 (AID 433; calls by dose curve;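 note: potency is the fitted concentration of half-maximal effect; potency for ATP loss meaning cytotoxicity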). The conditions noted are these: qHTS. In outline:
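HepG2 cells, 1500 per well, treated 40 hr at 37 °C in complete medium; viability from intracellular ATP by CellTiter-Glo luminescence. Normalized to DMSO and 100 uM tamoxifen; AC50 from Hill fit of qHTS concentration-response.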

The nature of assay [12]: Cell Viability - MRC5 (AID 434; calls by dose curve;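 note: potency is the fitted concentration of half-maximal effect; potency reflects cytotoxicity seen as loss of intracellular ATP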). The note with it: MRC5 lung fibroblast viability, qHTS. Put shortly: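 MRC5 normal human lung fibroblasts (1500/well) were treated with compounds for 40 hr at 37 °C in complete medium, and viable cells were measured as intracellular ATP by CellTiter-Glo luminescence. AC50 came from Hill fits, normalized to DMSO and 100 uM tamoxifen.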
A short description of assay [13]: Cell Viability - SK-N-SH (AID 435; calls by dose curve;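 note: potency is the fitted concentration of half-maximal effect; compound exposure lasted 40 h at 37 °C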). The conditions noted are these: SK-N-SH neuroblastoma cell viability qHTS. In outline: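 SK-N-SH neuroblastoma cells (1500/well) treated 40 h at 37 °C in complete medium; viability read as cellular ATP by CellTiter-Glo luminescence. Normalized to DMSO and 100 uM tamoxifen; AC50 from Hill fits of qHTS concentration-response.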

Assay [14] in a line: Cell Viability - N2a (AID 540).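 Note: plate controls were DMSO alone for no effect and tamoxifen control for full effect; nearly all actives have a fitted effect of over 45% in size.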 The note with it: N2a mouse neuroblastoma cell viability; activity change, negative = cytotoxicity: at 92.2 µM (top of the series). Put shortly: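 Mouse neuroblastoma N2a cells, 1500/well, exposed to compounds 40 h at 37 °C in complete medium. Viability measured as cellular ATP by CellTiter-Glo luminescence; AC50 from Hill fits of concentration-response.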

Assay [15] in a line: Cell Viability - NIH 3T3 (AID 541).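 Note: plate controls were DMSO alone for no effect and tamoxifen positive control for full effect; nearly all actives have a fitted effect of over 25% in size.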 The conditions noted are these: NIH 3T3 cell viability, qHTS; activity change, negative = cytotoxicity: at 92.2 µM (top of the series). In outline:
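Mouse NIH 3T3 fibroblasts, 1000 cells/well, rested 5 hr at 37 °C, then exposed to compound for 40 hr at 37 °C in complete medium. Viability read as intracellular ATP by CellTiter-Glo luminescence; AC50 from Hill-equation fits of concentration-response data.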

A short description of assay [16]: Cell Viability - HUV-EC-C (AID 542). Note: nearly all actives have a fitted effect of over 35% in size. Note: potency is the fitted concentration of half-maximal effect. Put shortly: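 HUV-EC-C human vascular endothelial cells, 1000/well, exposed to compound for 40 hr at 37 °C in complete medium. Intracellular ATP was read by CellTiter-Glo luminescence. AC50 came from Hill-equation fits of concentration-response data.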
Assay [17] is described as follows: Cell Viability - SH-SY5Y (AID 544). Note: nearly all actives have a fitted effect of over 55% in size. Note: potency is the fitted concentration of half-maximal effect. Put shortly: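 SH-SY5Y human neuroblastoma cells (1500/well) incubated 5 h, then compound-treated 40 h at 37 °C in complete medium. Viability read as intracellular ATP by CellTiter-Glo luminescence after 20 min; AC50 from Hill-equation fits of qHTS concentration-response.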
A short description of assay [18]: Cell Viability - Renal Proximal Tubule (AID 545).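 Note: 0% = DMSO only and -100% = 100 µM tamoxifen; nearly all actives have a fitted effect of over 40% in size.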 The note with it: renal proximal tubule cells viability; activity change, negative = cytotoxicity: at 91.7 µM (top of the series). In outline: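 Rat renal proximal tubule primary cells, 1000/well, exposed to compounds for 40 hr at 37 °C in complete medium; cellular ATP read by CellTiter-Glo luminescence. AC50 from concentration-response fitted with standard Hill equation.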

Assay [19] is described as follows: Cell Viability - H-4-II-E (AID 543). Note: nearly all actives have a fitted effect of over 35% in size. Note: potency is the fitted concentration of half-maximal effect. In outline: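 Rat hepatoma H-4-II-E cells, 1500 per well, treated 40 h at 37 °C in complete medium. Cellular ATP read by CellTiter-Glo luminescence; AC50 from Hill fits of concentration-response.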

Chain of Cytochrome P450 1A2 (Homo sapiens) (P05177 whole entry, looked up): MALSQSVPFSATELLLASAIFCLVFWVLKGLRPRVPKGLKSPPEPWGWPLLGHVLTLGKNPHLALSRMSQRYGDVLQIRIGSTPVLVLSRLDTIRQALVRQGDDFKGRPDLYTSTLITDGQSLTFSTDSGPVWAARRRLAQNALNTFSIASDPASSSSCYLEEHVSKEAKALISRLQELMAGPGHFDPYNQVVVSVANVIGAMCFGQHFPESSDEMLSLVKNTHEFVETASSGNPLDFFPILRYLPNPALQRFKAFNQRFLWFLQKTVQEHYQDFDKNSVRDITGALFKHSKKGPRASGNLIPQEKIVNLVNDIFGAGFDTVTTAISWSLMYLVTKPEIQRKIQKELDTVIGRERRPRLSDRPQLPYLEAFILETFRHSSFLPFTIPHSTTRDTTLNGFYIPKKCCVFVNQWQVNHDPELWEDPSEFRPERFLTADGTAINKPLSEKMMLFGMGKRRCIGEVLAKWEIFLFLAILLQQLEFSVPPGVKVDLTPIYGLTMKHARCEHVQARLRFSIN
Chain of Glucocorticoid receptor (Homo sapiens) (P04150 whole entry, looked up, the tested form may be a part): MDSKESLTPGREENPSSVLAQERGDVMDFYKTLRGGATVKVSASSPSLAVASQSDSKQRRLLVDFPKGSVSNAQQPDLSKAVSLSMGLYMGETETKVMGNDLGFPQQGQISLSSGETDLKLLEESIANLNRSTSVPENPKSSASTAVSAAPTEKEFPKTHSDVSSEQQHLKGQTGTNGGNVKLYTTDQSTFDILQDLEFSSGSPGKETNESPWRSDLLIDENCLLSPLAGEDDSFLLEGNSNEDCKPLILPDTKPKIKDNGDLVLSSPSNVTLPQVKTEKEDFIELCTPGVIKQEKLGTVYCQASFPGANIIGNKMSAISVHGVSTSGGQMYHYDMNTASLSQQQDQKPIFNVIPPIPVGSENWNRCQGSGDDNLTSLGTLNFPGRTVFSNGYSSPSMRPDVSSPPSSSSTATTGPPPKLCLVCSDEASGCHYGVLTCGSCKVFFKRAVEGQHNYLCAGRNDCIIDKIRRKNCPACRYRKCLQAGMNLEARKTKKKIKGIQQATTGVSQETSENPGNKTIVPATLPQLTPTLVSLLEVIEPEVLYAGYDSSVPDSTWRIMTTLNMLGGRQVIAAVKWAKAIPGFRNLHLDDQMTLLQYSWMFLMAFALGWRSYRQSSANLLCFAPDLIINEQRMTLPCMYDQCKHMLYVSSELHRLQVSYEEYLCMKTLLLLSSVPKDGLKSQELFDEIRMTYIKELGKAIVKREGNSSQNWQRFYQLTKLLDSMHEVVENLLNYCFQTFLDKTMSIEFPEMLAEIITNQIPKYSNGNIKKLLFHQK

Take `CCCN(CCC)[C@H]1CCc2c(F)ccc(O)c2C1`: in assay [1], the compound was classed as inactive. The Potency in [2] was 12.6 µM (active) and 25.1 µM (active); in assay [4], greater than 46 µM; in assay [5] it was greater than 46 µM. Moreover, the activity, negative = inhibition in assay [3] was 3.16% and 1.48%.
With `C[C@@H]1O[C@H](C[N+](C)(C)C)CS1`, the result in assay [1] was inactive. Further, the Potency result in assay [2] is “inactive”. Further, the activity, negative = inhibition in assay [3] is 19.2%. For the same compound, the Potency in assay [4] and in assay [5] was greater than 46 µM in each case.
For `Nc1ccc(CCN2CCN(c3cccc(C(F)(F)F)c3)CC2)cc1`, the result in assay [1] was inactive. In addition, the Potency is 10 µM (active) in assay [2], greater than 46 µM in [4] and greater than 46 µM in assay [5]. For the same compound, in [3], the activity, negative = inhibition is -17.7%.
Regarding `C[C@H](N)CN1CCc2ccc(Br)cc21`, in [1], the compound was classed as inactive. In addition, the activity, negative = inhibition in [3] was -29.5%. Further, the Potency in assay [4] and in assay [5] was greater than 46 µM throughout.
In the case of `NC(=O)COc1c(F)cc(SCCNS(=O)(=O)c2ccccc2)cc1F`, the compound was called inactive in assay [1] and in assay [7]. In addition, in assay [6], the activity change, negative = inhibition is 20.9%. Moreover, the Potency in assay [4] and in [5] was greater than 46 µM each time.
For `O=S(=O)(O)c1cc(O)ccc1O`, the call in assay [1] and in assay [7] was inactive. For the same compound, the activity change, negative = inhibition in assay [6] is -8.18% [at 17.2 µM]. Further, the activity, negative = inhibition in assay [3] was 11.9% [at 17.2 µM]. Moreover, the Potency in [4] and in assay [5] was greater than 20.6 µM throughout.
`N[C@@H](Cn1oc(=O)[nH]c1=O)C(=O)O`: the Potency in assay [4] and in assay [5] was greater than 46 µM throughout. Further, the outcome in assay [7] was inactive.
Take `COC1=CC(=O)O[C@@H](/C=C/c2ccccc2)C1`: the Potency in assay [8], in assay [9], in assay [10], in assay [11], in assay [12] and in assay [13] was greater than 92 µM in each case. The result in [7] was inactive. Besides, the Potency entry in [14], in assay [15], in assay [16], in [17] and in assay [18] was “inactive” in each case.
As for `CC(C)Nc1ccc(Nc2ccccc2)cc1`, the Potency was 22.8 µM (active) in assay [9]; 40.5 µM (active) in assay [13]; 12.6 µM (active) in [16]; 25.1 µM (active) in assay [19]; 10 µM (active) in assay [17]. For the same compound, the values for the activity change, negative = cytotoxicity in [14] and in [15] were -116% (active) and -150% (active), respectively.
Turning to `[O]=[Cd]`, the Potency in assay [8], in assay [9], in assay [10], in assay [11], in assay [12] and in assay [13] was greater than 92 µM in each case. For the same compound, the Potency result in [14], in assay [15], in assay [16], in assay [19], in [17] and in [18] was “inactive” throughout.
`O=C1CCO1`: the Potency in assay [8], in assay [9], in [10], in assay [11], in assay [12] and in assay [13] was greater than 92 µM in each case. The outcome in [7] was inactive. The Potency result in assay [14], in [15], in assay [16], in assay [19], in [17] and in assay [18] was “inactive” in each case.
Consider `CCOC(=O)c1ccccc1C(=O)OCC`, for which the Potency in [8], in assay [9], in assay [10], in assay [11], in [12] and in assay [13] was greater than 92 µM throughout. Also, the Potency entry in [14], in assay [15], in assay [16], in [19], in [17] and in [18] was “inactive” in each case.
With `ClC(Cl)(Cl)Cl`, the Potency in assay [8], in assay [9], in assay [10], in [11], in assay [12] and in [13] was greater than 92 µM each time. Besides, the outcome in [7] was inactive. Besides, the Potency entry in [14], in [15], in assay [16], in assay [19], in assay [17] and in assay [18] was “inactive” in each case.
As to `C[C@]12CCC(=O)C[C@@H]1CC[C@@H]1[C@@H]2CC[C@]2(C)[C@@H](O)CC[C@@H]12`, the Potency in assay [8], in assay [9], in assay [11], in assay [12] and in [13] was greater than 92 µM in each case. In addition, the outcome in assay [7] was inactive. The Potency result in assay [14], in [15], in assay [16], in [17] and in assay [18] was “inactive” each time.
For the compound `ClC=C(Cl)Cl`, the Potency in [8], in [9], in assay [10], in [11], in assay [12] and in [13] was greater than 92 µM throughout. Besides, the Potency result in [14], in assay [15], in assay [16], in [19], in assay [17] and in assay [18] was “inactive” each time.
Regarding `O=c1ccc2[nH]cc(C3=CCNCC3)c2[nH]1`, the Potency entry in [2] is “inactive”. Besides, the Potency in assay [4] and in assay [5] was greater than 46 µM each time.
